Data: ChEMBL document CHEMBL3988442, “University of Dundee, Small-Polar-MMV Screening Library” (2021)
Hit rate of the full screen: of about 69,000 compounds, about 1,000 (1.4%) showed an effect of 50% or more. The sample as a whole holds a higher share of strong results than the screen did.

System: Leishmania donovani
Test: Leishmania intramacrophage assay
Format: functional, organism-based
Design: scale not given: in the data most compounds retested in dose-response had high values

Fc1ccc(Sc2ccccc2CNC2=NCCN2)cc1.I
Percent Effect (30.3 µM, […]): 50.51%

I.c1ccc(Sc2ccc3c(c2)OCO3)c(CNC2=NCCN2)c1
Percent Effect (30.3 µM, […]): 21.74%

Fc1ccccc1Sc1ccccc1CNC1=NCCN1.I
Percent Effect (30.3 µM, […]): 29.36%

Cc1nnc([C@@H]2C[C@H]3CN(C(=O)c4sccc4C)C[C@H]3O2)[nH]1
Percent Effect (30.3 µM, […]): 16.44%

CN(Cc1cccnc1)[C@@H]1CN(C(=O)CC2CC2)[C@@H]2CCCO[C@H]12.O=C(O)C(F)(F)F.O=C(O)C(F)(F)F
Percent Effect (30.3 µM, […]): -10.3%

CN(Cc1cccnc1)[C@@H]1CN(C(=O)c2ccoc2)[C@@H]2CCCO[C@H]12.O=C(O)C(F)(F)F.O=C(O)C(F)(F)F
Percent Effect (30.3 µM, […]): -5.312%

CN(Cc1cccnc1)[C@@H]1CN(C(=O)c2ccno2)[C@@H]2CCCO[C@H]12.O=C(O)C(F)(F)F.O=C(O)C(F)(F)F
Percent Effect (30.3 µM, […]): 75.56%

Cn1ccnc1-c1noc(NCc2ccc(Cl)cc2)n1
Percent Effect (30.3 µM, […]): -1.294%

Cc1cc(C)nc(NC(=O)NCCCSc2nncn2C)n1
Percent Effect (30.3 µM, […]): 12.59%

Cc1ccccc1-n1cnc(Cl)c1C(=O)O
Percent Effect (30.3 µM, […]): 51.36%

O=C(O)c1c(Cl)ncn1-c1ccccc1
Percent Effect (30.3 µM, […]): 42.23%

O=C(O)c1c(Cl)ncn1-c1cccc2ccccc12
Percent Effect (30.3 µM, […]): 32.69%

CN(C)C1CCC2(CCN(Cc3nccn3C)CC2)c2ccccc21.O=C(O)C(F)(F)F.O=C(O)C(F)(F)F (configuration not stated)
Percent Effect (30.3 µM, […]): 15.24%

c1cncc(CN2CCC(NCCc3ccc4c(c3)OCO4)CC2)c1
Percent Effect (30.3 µM, […]): 21.95%

COc1cccc(-c2cc(C(=O)NCCCn3nc(C)cc3C)[nH]n2)c1
Percent Effect (30.3 µM, […]): 35.19%

COc1cccc(-c2cc(C(=O)NCCCC(F)(F)F)[nH]n2)c1
Percent Effect (30.3 µM, […]): 24.25%

COc1cccc(-c2cc(C(=O)NCCCn3cnnc3)[nH]n2)c1
Percent Effect (30.3 µM, […]): 50.06%

Cc1cc(C)c2c(c1)C(CC(=O)O)C(=O)N2 (configuration not stated)
Percent Effect (30.3 µM, […]): 12.49%

Cc1ccc2nc(C)c(C)c(C(=O)NCCCn3ccnn3)c2c1
Percent Effect (30.3 µM, […]): 16%

CC(C)(C)c1n[nH]c(C2CN(Cc3nnc(C4CC4)o3)CCO2)n1 (configuration not stated)
Percent Effect (30 µM): 6.806%

Cc1cc(C(=O)N2C[C@@H](CN(C)CCN(C)C)[C@@H](CO)C2)nc(C)n1
Percent Effect (30.3 µM, […]): 0.2814%

COc1ccc2cc(C(=O)N3CCCCC3CC(N)=O)[nH]c2c1 (configuration not stated)
Percent Effect (30 µM, 30.03 µM): 4.026%

NC(=O)CN1CCC(NC(=O)Nc2nccs2)CC1
Percent Effect (30 µM, 30.03 µM): -0.9986%

CC(CNCc1ccncc1)Oc1ccccn1.Cl (configuration not stated)
Percent Effect (30 µM, 30.03 µM): 6.303%

Cc1c(C)n(CC(O)CN2CCOCC2)c2c(Cl)cccc12.Cl (configuration not stated)
Percent Effect (30.3 µM, […]): -3.857%

Cc1c(C)n(CC(O)CN2CCN(CCO)CC2)c2c(Cl)cccc12.Cl (configuration not stated)
Percent Effect (30.3 µM, […]): 50.22%

Cc1c(C)n(CC(O)CN2CCCCCC2)c2c(Cl)cccc12 (configuration not stated)
Percent Effect (30.3 µM, […]): -13.19%
